Furin inh: human furin inhibition | purified furin, fluorogenic substrate cleavage | hit rate 0.061% among 220,000 | P09958 | inhibition, % at 20 µM or 30 µM; in the data active = inhibition above about 25%
Target sequence (P09958 108-714 limits assumed): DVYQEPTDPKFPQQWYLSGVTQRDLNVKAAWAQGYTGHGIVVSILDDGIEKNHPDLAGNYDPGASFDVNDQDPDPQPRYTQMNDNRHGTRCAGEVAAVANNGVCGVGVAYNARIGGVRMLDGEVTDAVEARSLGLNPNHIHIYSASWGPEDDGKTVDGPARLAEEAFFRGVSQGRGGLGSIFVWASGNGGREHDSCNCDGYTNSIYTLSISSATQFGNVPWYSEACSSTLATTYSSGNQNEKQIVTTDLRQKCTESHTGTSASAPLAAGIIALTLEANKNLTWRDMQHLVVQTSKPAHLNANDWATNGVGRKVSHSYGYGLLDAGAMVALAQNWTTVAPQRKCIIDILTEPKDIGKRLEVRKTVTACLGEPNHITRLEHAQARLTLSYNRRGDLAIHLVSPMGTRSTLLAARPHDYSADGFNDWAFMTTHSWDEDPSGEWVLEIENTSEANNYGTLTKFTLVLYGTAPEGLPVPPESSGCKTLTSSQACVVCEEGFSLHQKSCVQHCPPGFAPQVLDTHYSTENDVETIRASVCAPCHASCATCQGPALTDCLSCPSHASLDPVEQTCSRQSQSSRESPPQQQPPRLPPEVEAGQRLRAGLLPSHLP
HMGR II inh: blocks class II HMG-CoA reductase of Enterococcus faecalis. inhibition, % at 10 µM. purified E. faecalis HMGR, NADPH absorbance 340 nm kinetic. hit rate 0.41% among 190,000;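 active = inhibition above a set limit, the median over all tested compounds plus 3 SD, cut at about 9.5% in these data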;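 note: enzyme runs in reverse so mevalonate oxidation gives rising NADPH absorbance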
Tb hexokinase: T. brucei hexokinase 1 inhibition; recombinant TbHK1, G6PDH-coupled NADH A340; AID 1430; hit rate 0.11% among 220,000; inhibition, % at 10 µM;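 active = inhibition of 50% or more in the single-dose primary screen; inactive = inhibition below 50%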
p-CIP stab down: lowers stability of the mouse p/CIP coactivator protein; Q05BA5; F442A p/CIP-EGFP cells, EGFP fluorescence, 16 h; decrease of EGFP signal, % at 10 µM; hit rate 0.01% among 290,000;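 active = EGFP signal decrease of at least 30% at 10 µM or well 3 SD below plate mean, unless failing retest; inactive = the rest, including hits failing retest or dose response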
p97 inhibitor: inhibitors of human p97 ATPase; P55072; recombinant p97 ATPase, Kinase-Glo ATP luminescence, 3 h; inhibition, % at 8 µM; hit rate 0.42% among 220,000; in the data active = inhibition above about 15%
DTT redox prof: compounds producing H2O2 with reducing agent – biochemical, NIH compound library profiling, artefact control for MLSCN library redox annotation, primary screen | hit rate 0.03% among 200,000 | DTT-dependent redox cycling H2O2, phenol red/HRP absorbance; 100% = 100 µM peroxide control, 0% = buffer | activation, % at 10 µM;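 active = activation of at least 50% relative to the plate's high and low controls in the primary single-dose screen; inactive = activation below 50%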;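 note: compound incubated with DTT at 0.8 mM final as the reducing agent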
p97 confirm: human p97 ATPase inhibition, confirmation; hit rate 44% among 760; shares compounds with p97 inhibitor; inhibition, % at 8 µM; recombinant p97 ATPase, Kinase-Glo ATP luminescence; AID 1517;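 active = percent inhibition of p97 ATPase above a set limit, the primary screen's mean plus 3 SD, cut at about 15% in these data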
Numbers stand for hits; 0 = inactive; - = not tested or not shown. Hits are enriched below; roughly 0.74% of the tested compounds scored in any of these assays.

SMILES	Furin inh	HMGR II inh	Tb hexokinase	p-CIP stab down	p97 inhibitor	DTT redox prof	p97 confirm
CCC(Oc1cc(Cl)ccc1Cl)C(=O)N1CCCN(C)CC1 (stereo not drawn)	-	-	-	0	-	-	-
CCCCC(c1nnnn1C(C)C)N1CCN(C(=O)c2ccco2)CC1 (stereo not drawn)	-	-	-	0	-	-	-
Cc1ccc(C(=O)NC(C#N)=C(Cl)Cl)cc1	0	0	0	0	21.9	0	21.1
O=C(CSc1n[nH]c(=O)n1-c1cccnc1)Nc1ccccc1	-	-	-	0	-	-	-
Cc1ccc(-n2nc3c(=O)n(CCCC(=O)NCc4cccc(F)c4)nc(C)c3c2C)cc1	-	-	-	0	-	-	-
CC(=O)NCCC(=O)Nc1cc(S(=O)(=O)N2CCCCC2)ccc1Oc1ccccc1	-	-	-	0	-	-	-
CCc1ccc(OC2=NS(=O)(=O)c3ccccc32)cc1	0	0	0	0	0	0	-
Cc1nn(-c2cccc(Cl)c2)c2c1C(c1cccnc1)C(C#N)=C(N)O2 (stereo not drawn)	0	0	0	0	16	0	0
C=CCn1c(NC(=O)c2ccccc2Cl)c(C#N)c2nc3ccccc3nc21	0	0	0	0	43.3	0	27.6
O=C(/N=C1\NC(=O)C(F)(C(F)(F)F)S1)NC1CCCCC1 (stereo not drawn)	-	0	-	0	-	-	-
O=C(NC1CCCCC1)C(c1ccncc1)N(C(=O)Cc1cccs1)c1ccccc1 (stereo not drawn)	0	0	0	0	0	0	-
O=c1[nH]c(S)c(/C=C2\C=Nc3ccccc32)s1	0	-	0	0	21.9	-	15.8
CCCCn1c(NC(C)=O)c(C#N)c2nc3ccccc3nc21	0	0	0	0	29.9	0	0
COc1ccc(N=Nc2ccc(O)c3ncccc23)cc1	0	-	0	0	0	-	-
Cc1ccc2c(c1)N(CC(=O)NC1CCC(C)CC1)C(=O)CO2 (stereo not drawn)	0	0	0	0	0	0	-
COc1ccc2ccc3c(c2c1)N=CC1(O3)N(C)c2ccccc2C1(C)C (stereo not drawn)	0	0	0	0	16	0	0
O=C(O)c1cc(-c2c[nH]c3ccccc23)nc2ccc3ccccc3c12	0	0	0	0	19.7	0	19.6
Cc1c(Br)c(O)c(Br)c2sc(=O)oc12	0	-	0	0	22.4	-	0
CC(=O)Nc1cccc(OCCCNC(=O)C2CCC2)c1	0	-	0	0	0	-	-
Cc1cccc(N)c1-c1c(C)cccc1N	0	0	0	0	0	0	-
O=C(CCC(=O)N1CCOc2ccc(Cl)cc21)NCCN1CCOCC1	-	-	-	0	-	-	-
NC(=O)CC(NC(=O)c1ccc(Br)cc1)c1ccc(NC2CCCCCC2)c([N+](=O)[O-])c1 (stereo not drawn)	-	-	-	0	-	-	-
NS(=O)(=O)c1ccc(CCNc2ncnc3c2c(-c2ccccc2)cn3-c2ccc(F)cc2)cc1	0	0	0	0	29.6	0	24.2
CCOc1ccc(CN2CCC(n3nccc3NC(=O)c3ccccc3OC)CC2)cc1	-	-	-	0	-	-	-
COC(=O)c1cc(S(=O)(=O)NCc2cccs2)c[nH]1	-	-	-	0	-	-	-
SMILES	Furin inh	HMGR II inh	Tb hexokinase	p-CIP stab down	p97 inhibitor	DTT redox prof	p97 confirm
CCc1ccc(N(CC(=O)N2CCCCCC2)S(C)(=O)=O)cc1	-	-	-	0	-	-	-
O=C1Nc2ccccc2/C1=N\N=C\c1ccc(O)c(O)c1	0	-	0	0	19.2	-	16.4
CCOC(=O)c1cn2nc(Oc3cccc(C(F)(F)F)c3)ccc2n1	0	-	0	0	0	-	-
CCOc1ccc(Br)cc1S(=O)(=O)N1CCC(C(N)=O)CC1	0	0	0	0	15.4	0	0
O=C(O)c1cccc(NC2=Nc3cccc4cccc2c34)c1	0	-	0	0	16.0	-	0
CC(=O)C1C(c2ccc(O)cc2)NC(=O)NC1(O)C(F)(F)F (stereo not drawn)	0	-	0	0	-	-	-
N#CC1=C(N)NC(=S)C(C(N)=O)C1c1ccccc1F (stereo not drawn)	0	-	0	0	15.7	-	0
Cc1cccc(NC(=O)c2sc(NC(=O)c3ccco3)c(C#N)c2C)c1C	0	0	0	0	15.6	0	0
Cc1ccc(/C=N/Nc2nc(N3CCOCC3)nc(N3CCOCC3)n2)o1	0	0	0	0	0	0	-
COc1ccc(/C=N/Nc2nnc(-c3ccccc3)c(=O)[nH]2)cc1	0	0	0	0	17	0	38
Cc1ccccc1C(=O)Nc1cc(NC(=O)c2ccccc2C)cc(C(=O)O)c1	-	-	-	0	-	-	-
Cn1cccc1CC(=O)N/N=C/c1ccco1	0	-	0	0	17	-	0
Cc1ccccc1-c1nc(CN2CCC(C(=O)NC3CC3)CC2)c(C)o1	-	-	-	0	-	-	-
COC(=O)c1ccccc1NC(=S)NC(=O)c1ccccc1C	0	0	0	0	36.0	0	38.7
Cc1oc(S(=O)(=O)N(C)C)cc1C(=O)Nc1ccc(Cl)cc1	0	-	0	0	0	-	-
Cc1c(O)ccc2c(O)c(NC(=O)c3ccc4c(c3)CCC(C)(C)O4)c(=O)oc12	0	-	0	0	29.4	-	0
O=C(CSc1ccsc1[N+](=O)[O-])N1CCN(c2ccccn2)CC1	0	0	0	0	18	0	0
CNC(=O)N1CCC(C(=O)c2c(C)c(C)c(C)c(C)c2C)CC1	-	-	-	0	-	-	-
Fc1c(F)c(F)c(/C=N/NC(=S)Nc2cccnc2)c(F)c1F	0	0	0	0	0	0	-
Cc1cc(C)c2nc(SCC(=O)NNC(=O)c3ccco3)c(C)cc2c1	0	0	0	0	15.0	0	16.2
Cc1[nH]c2ccccc2c1C(=O)CCl	0	0	0	0	36.1	0	37.4
O=C(Nc1ccc(F)cc1F)N1CCN(CCc2ccccc2)CC1	0	-	0	0	0	-	-
O=c1oc2ccccc2c2oc3cc(O)c(O)cc3c12	0	-	0	0	19	-	22
COC(=O)c1c(NC(C)=O)sc(C(=O)Nc2ccccc2)c1C	0	0	0	0	0	0	-
Cc1ccc(S(=O)(=O)c2nc(S(=O)(=O)c3ccc(C)cc3)c(N3CCN(CCO)CC3)s2)cc1	-	-	-	0	-	-	-
CC(=O)Oc1cc2cccc(OC(C)=O)c(=O)c2c(OC(C)=O)c1OC(C)=O	0	0	0	0	28.6	0	0
CCC(=O)NNc1nc2c(C)cc(C)cc2s1	0	0	0	0	15.2	0	0
NC(=O)C1CCN(C2CC(=O)N(c3ccc(F)c(Cl)c3)C2=O)CC1 (stereo not drawn)	0	0	0	0	0	0	-
Cn1c(=O)c2c(ncn2CC(=O)N2CCN(S(=O)(=O)c3ccccc3)CC2)n(C)c1=O	-	-	-	0	-	-	-

Screens from PubChem BioAssay.
